These results are taken from PubChem BioAssay (EPA / NIEHS).

Test [1] is described as follows: LTEA_HepaRG_LDH_cytotoxicity: Cytotoxicity Assessment in the Life Technologies and Expression Analysis (LTEA) Assay (AID 2283563). In short, it runs like this: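 Human HepaRG hepatic cells are treated with test chemicals for 48 h at up to 100 uM in 0.5% DMSO. Cytotoxicity is scored from medium LDH against the vehicle control.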
A short description of test [2]: ATG_XTT_Cytotoxicity: Cytotoxicity Assessment in the Attagene TRANS-FACTORIAL HepG2 Assay (AID 2283584). In short, it runs like this:
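Transfect HepG2 with GAL4-UAS reporter units, dose compound, incubate 24 h, then measure viable cell number by XTT. Fit concentration response against DMSO baseline.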

A short description of test [3]: TOX21_p53_BLA_p2_viability: Viability Assessment in the Tox21 HCT-116 p53 Agonism Beta-lactamase Assay, Phase 2 (AID 2283591).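 Also: compound exposure lasted 16 h at 37 °C; actives lower the ATP signal meaning cytotoxicity.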 In a few lines: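 Cytotoxicity readout: CellTiter-Glo ATP luminescence, 30 min at room temperature, after the beta-lactamase read. Cells were HCT116 exposed 16 h at 37C to compounds pin-transferred at 217-fold dilution from DMSO stocks.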

The target in test [4] is Cellular tumor antigen p53 (Homo sapiens) (UniProt P04637). The experiment in a line: TOX21_p53_BLA_p2_ratio: Tox21 HCT-116 p53 Agonism Beta-lactamase Assay, Ratio, Phase 2 (AID 2283592). In a few lines: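 Cleaved-to-uncleaved substrate ratio (460 vs 530 nm) measured in HCT116 cells with an inducible beta-lactamase reporter linked to p53 activity. Compounds incubated 16 h at 37C before 2 h room-temperature CCF4-AM loading.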

A short description of test [5]: TOX21_p53_BLA_p3_viability: Viability Assessment in the Tox21 HCT-116 p53 Agonism Beta-lactamase Assay, Phase 3 (AID 2283593).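 Also: cells exposed to compound for 16 h before reading.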 In short, it runs like this:
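Cellular ATP was quantified by CellTiter-Glo luminescence, read after 30 min at room temperature. Beforehand, HCT116 cells (4000/well) received compound 5 h post-seeding, 217-fold diluted from DMSO, then incubated 16 h at 37C.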

Test [6] addresses Cellular tumor antigen p53 (Homo sapiens) (UniProt P04637). Kind of test: TOX21_p53_BLA_p3_ratio: Tox21 HCT-116 p53 Agonism Beta-lactamase Assay, Ratio, Phase 3 (AID 2283596). In a few lines: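 Cells were seeded at 4000/well, rested 5 h at 37C, then dosed with DMSO compound solutions (217-fold dilution) for 16 h. CCF4-AM substrate was loaded for 2 h at room temperature, and the 460/530 nm emission ratio was fitted for gain of signal versus DMSO.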

A short description of test [7]: TOX21_p53_BLA_p4_viability: Viability Assessment in the Tox21 HCT-116 p53 Agonism Beta-lactamase Assay, Phase 4 (AID 2283597).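 Also: hits lower the luminescence signal meaning cytotoxicity.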 In a few lines:
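Viability is taken as cellular ATP: after 16 h compound exposure of HCT116 cells and a 2 h room-temperature CCF4-AM substrate step, CellTiter-Glo reagent is added and luminescence is measured 30 min later.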

The target in test [8] is Cellular tumor antigen p53 (Homo sapiens) (UniProt P04637). Kind of test: TOX21_p53_BLA_p5_ratio: Tox21 HCT-116 p53 Agonism Beta-lactamase Assay, Ratio, Phase 5 (AID 2283599). In a few lines: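 Beta-lactamase reporter ratio (blue 460 nm over green 530 nm, 405 nm excitation) after 2 h CCF4-AM loading, in HCT-116 cells exposed 16 h at 37 C to compounds pinned at 217-fold dilution. Increases relative to DMSO baseline scored.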

The nature of test [9]: TOX21_p53_BLA_p5_viability: Viability Assessment in the Tox21 HCT-116 p53 Agonism Beta-lactamase Assay, Phase 5 (AID 2283600). In a few lines: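 Viability is taken from cellular ATP content, measured by luciferase luminescence in the same wells after the beta-lactamase ratio read. Cells are seeded at 4000 per well and exposed to DMSO-dissolved compounds, diluted 217-fold, for 16 h.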

Test [10] deals with Cellular tumor antigen p53 (Homo sapiens) (UniProt P04637). Kind of test: TOX21_p53_BLA_p4_ratio: Tox21 HCT-116 p53 Agonism Beta-lactamase Assay, Ratio, Phase 4 (AID 2283601). In a few lines:
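Signal is the blue/green (460nm/530nm) ratio of cleaved versus uncleaved CCF4-AM substrate, read after 2 h substrate loading. Cells were HCT116 carrying the p53-responsive beta-lactamase reporter, dosed 16 h at 37C, 5% CO2; CellTiter-Glo measured in parallel.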

A short description of test [11]: Tanguay_ZF_120hpf_MORT_legacy: (Legacy) Oregon State University Tanguay Lab 120 Hour Post-fertilization zebrafish Assay for Mortality (AID 2283633). In short, it runs like this: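 Mortality endpoint from a multiplexed whole-embryo zebrafish screen. Dechorionated wild-type embryos received compound at 6 hpf and remained under static exposure at 28C until 120 hpf, with death noted as a present/absent call.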

Test [12] can be described thus: Tanguay_ZF_120hpf_YSE_legacy: (Legacy) Oregon State University Tanguay Lab 120 Hour Post-fertilization zebrafish Assay for Yolk Sac Edema (AID 2283634). In a few lines: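 Readout: presence or absence of yolk sac edema at 120 hpf, fitted upward against DMSO controls. Exposure ran statically from 6 hpf in dechorionated embryos kept at 28C.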
A short description of test [13]: Tanguay_ZF_120hpf_AXIS_legacy: (Legacy) Oregon State University Tanguay Lab 120 Hour Post-fertilization zebrafish Assay for Body Axis Malformation (AID 2283635). In short, it runs like this: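 Static 6–120 hpf chemical exposure of dechorionated wild-type 5D zebrafish, one per well at 28C; morphology endpoint scored binary at 120 hpf relative to DMSO control.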
Test [14] in a line: Tanguay_ZF_120hpf_EYE_legacy: (Legacy) Oregon State University Tanguay Lab 120 Hour Post-fertilization zebrafish Assay for Eye Malformation (AID 2283636).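 Also: binary presence or absence of eye malformation scored by brightfield in 120 hpf larvae.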 In a few lines: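 Binary brightfield scoring of eye defects at 120 hpf after static exposure from 6 hpf of single pronase-dechorionated wild-type embryos (28C, 0.64% DMSO). Non-mortality endpoints omitted where embryos died; fit vs DMSO.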

Test [15] in a line: Tanguay_ZF_120hpf_SNOU_legacy: (Legacy) Oregon State University Tanguay Lab 120 Hour Post-fertilization zebrafish Assay for Snout Malformation (AID 2283637). In a few lines:
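Binary snout-malformation call at 120 hpf in wild-type 5D embryos, chorion removed by pronase, under static exposure from 6 hpf at 28C (0.64% DMSO). Embryos dying by 24 or 120 hpf excluded.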

A short description of test [16]: Tanguay_ZF_120hpf_JAW_legacy: (Legacy) Oregon State University Tanguay Lab 120 Hour Post-fertilization zebrafish Assay for Jaw Malformation (AID 2283638). In a few lines:
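Static waterborne exposure of dechorionated wild-type (Tropical 5D) zebrafish from 6 to 120 hpf at 28C, 0.64% DMSO vehicle; 5uM trimethyltin chloride served as positive control. Jaw morphology recorded as binary at 120 hpf.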

The nature of test [17]: Tanguay_ZF_120hpf_OTIC_legacy: (Legacy) Oregon State University Tanguay Lab 120 Hour Post-fertilization zebrafish Assay for Otic Vesicle Malformation (AID 2283639). In a few lines: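 Statically exposed wild-type 5D zebrafish embryos, kept sealed and dark at 28C through 120 hours post fertilization, were examined by brightfield microscopy for otic vesicle defects. Responses were recorded as present or absent and analysed relative to DMSO.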

The nature of test [18]: Tanguay_ZF_120hpf_PE_legacy: (Legacy) Oregon State University Tanguay Lab 120 Hour Post-fertilization zebrafish Assay for Pericardial Edema (AID 2283640). In a few lines:
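Read-out is the presence or absence of pericardial edema at 120 hpf under brightfield, with gain of signal fitted against DMSO controls. Larvae (5D wild-type) were statically exposed at 28C with 0.64% final DMSO.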

Test [19] is described as follows: Tanguay_ZF_120hpf_BRAI_legacy: (Legacy) Oregon State University Tanguay Lab 120 Hour Post-fertilization zebrafish Assay for Brain Malformation (AID 2283641). In short, it runs like this: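 Brain malformation in Tropical 5D zebrafish was recorded as a binary endpoint after static compound exposure from early development to 120 hpf at 28C. Activity was analysed against DMSO as negative control.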

Test [20] is described as follows: Tanguay_ZF_120hpf_SOMI_legacy: (Legacy) Oregon State University Tanguay Lab 120 Hour Post-fertilization zebrafish Assay for Somite Malformation (AID 2283647). In a few lines: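 5D WT zebrafish; chorion removed 4 hpf; 1 embryo/well from 6 hpf; static exposure to 120 hpf, 28C, 0.64% DMSO final. Endpoint: somite malformation, binary, brightfield. Mortality excluded.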

Usually AC50 stands for the concentration at which the activity in the assay is half-maximal.

Inconclusive results are not listed. Some compounds were tested as several samples or in several runs, with calls that do not always agree. The source made the active and inactive calls. The calls were made as follows: active = hit-call score of the fitted dose curve at least 0.9, where 1 is the maximum; inconclusive = response in the unintended direction; inactive = score below 0.9.

Chain of Cellular tumor antigen p53 (Homo sapiens) (P04637 whole entry, looked up): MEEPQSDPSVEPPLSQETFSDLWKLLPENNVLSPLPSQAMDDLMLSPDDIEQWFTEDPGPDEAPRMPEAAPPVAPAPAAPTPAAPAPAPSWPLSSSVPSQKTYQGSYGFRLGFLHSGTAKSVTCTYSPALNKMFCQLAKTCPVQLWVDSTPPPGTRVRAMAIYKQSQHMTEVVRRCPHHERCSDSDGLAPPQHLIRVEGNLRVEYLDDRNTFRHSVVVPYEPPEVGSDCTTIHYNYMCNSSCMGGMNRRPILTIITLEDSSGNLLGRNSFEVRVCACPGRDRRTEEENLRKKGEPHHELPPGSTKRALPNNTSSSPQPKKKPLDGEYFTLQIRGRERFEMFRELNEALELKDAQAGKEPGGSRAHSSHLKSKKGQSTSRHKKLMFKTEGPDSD

Consider `Oc1cccc(O)c1`, for which the compound was called inactive in test [1], in test [2], in [3], in [4], in [5] and in [6]. The outcome in test [7], in test [8], in test [9], in [10], in [11] and in test [12] was inactive. Moreover, the compound was classed as inactive in test [13], in [14], in test [15], in [16], in test [17] and in test [18]. The compound was called inactive in test [19] and in test [20].

For `CC[C@H](C)[C@@H](C(=O)O)n1sc2ccccc2c1=O`, the call in test [1], in [4], in test [6], in test [7], in [8] and in test [11] was inactive. Moreover, the result in test [12], in test [13], in test [14], in test [15], in [16] and in test [17] was inactive. Also, the call in [18], in [19] and in test [20] was inactive.

`OCCC(F)(F)C(F)(F)C(F)(F)C(F)(F)C(F)(F)C(F)(F)F`: the call in [1], in test [2], in [8], in test [9], in test [10] and in test [11] was inactive. Also, the outcome in test [12], in test [16], in [17], in test [18], in [19] and in test [20] was inactive.

As to `COCC(C)O` (configuration not stated), the result in test [1], in [2], in [4], in test [6], in test [7] and in test [8] was inactive. Further, the outcome in test [9], in [10], in test [11], in [12], in test [13] and in test [14] was inactive. Also, the compound was classed as inactive in [15], in test [16], in test [17], in [18], in test [19] and in [20].

Regarding `c1ccc2c(c1)Cc1ccccc1-2`, the outcome in test [1], in test [3], in [4], in test [5], in test [6] and in [7] was inactive. For the same compound, the outcome in test [8], in test [9], in [10], in test [11], in test [12] and in test [13] was inactive. The call in test [14], in test [15], in test [16], in test [17], in [18] and in [19] was inactive. Further, the call in test [20] was inactive. Further, the half-maximal activity concentration (AC50) in test [8] is 87.3 µM (active).

With `CC(C)CCCCCCOC(=O)CCCCC(=O)OCCCCCCC(C)C`, the outcome in test [1], in [3], in test [4], in test [7], in test [10] and in test [11] was inactive. The result in test [12], in test [14], in test [15], in test [16], in [17] and in test [18] was inactive. For the same compound, the outcome in [19] and in test [20] was inactive.

On to `O=C(O)c1ccccc1C(c1ccc(O)cc1)c1ccc(O)cc1`, for which the compound was called inactive in [1], in [11], in test [12], in test [13], in [14] and in test [15]. Moreover, the call in [16], in test [17], in test [18] and in test [20] was inactive.

In the case of `CCCOc1sc(C(=O)N2CCC(c3cc(CN)ccc3F)CC2)c(C)c1Br`, the compound was called inactive in test [1], in [11], in test [12], in test [13], in test [14] and in test [16]. For the same compound, the outcome in test [17], in [18], in [19] and in [20] was inactive. The AC50 was 43.2 µM (active) in test [3]; 80.1 µM (active) in test [4]; 80 µM (active) in test [5]; 80.4 µM (active) in [6]; 31.7 µM (active) in test [7]; 80.7 µM (active) in test [8]. For the same compound, the half-maximal activity concentration (AC50) in test [9] was 80.1 µM (active); in [10], 72.2 µM (active).
